Bioassay records (PubChem BioAssay)
HT1080NT lethal = qHTS for induction of synthetic lethality in tumor cells producing 2HG: qHTS for the HT-1080-NT fibrosarcoma cell line. 1.6% of 360,000 active. Potency, µM (doses to about 46.1 µM), without a hit: top-dose activity, negative = less viability, hits mostly cytotoxic. HT-1080-NT fibrosarcoma viability, CellTiter-Glo ATP luminescence, 48 h;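 further: NT is the 2HG producing partner of a matched IDH1 knockdown line; 0% = DMSO-treated cells and -100% = media-only wells without cells; nearly all actives have a fitted effect of over 55% in size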
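HT-1080-NT; 750 cells/well; 5% FBS RPMI; 48 h compound, 37 degrees C; CellTiter-Glo luminescence; curve fitting and curve-class assignment.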
KB-V1 MDR tox = qHTS assay for MDR1-selective chemotherapeutics: Primary screen using the drug-selected MDR subline cells KB-V1; AID 1347076, 2019; 3.4% of 400,000 active; Potency, µM (doses to about 46.1 µM), most hits filed as cytotoxic; KB-V1 MDR cells viability, CellTiter-Glo, 72 h; further: nearly all actives have a fitted effect of over 60% in size
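Readout: CellTiter-Glo luminescence, 10 min after addition. Cells: KB-V1 MDR subline, 72 h at 37 degrees C with compound. Analysis: corrected, normalized data fitted to concentration-effect curves.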
DT40 TDP1 CPT = qHTS for Inhibitors of human tyrosyl-DNA phosphodiesterase 1 (TDP1): qHTS in cells in presence of CPT; chicken DT40 Tdp1-/-;hTDP1 cells + 20 nM CPT, ATP luminescence, 48 h; Potency, µM (top dose mostly 46.2 µM), inactives show at the top dose activity change, negative = growth inhibition, actives largely listed as inhibitors; 12% of 420,000 active; further: nearly all actives have a fitted effect of over 55% in size
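Cell growth measured by CellTiter-Glo luminescence after a minimum 48 h, 37 C compound exposure with 20 nM CPT in Tdp1-knockout DT40 cells stably expressing hTDP1, seeded 400/well; qHTS titration format.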
TDP1 cell noCPT = qHTS for Inhibitors of human tyrosyl-DNA phosphodiesterase 1 (TDP1): qHTS in cells in absence of CPT | AID 686978, 2013 | DT40 Tdp1-/- hTDP1 cells, no CPT, ATP luminescence, 48 h | 15% of 420,000 active | Potency, µM (top dose mostly 46.2 µM), for inactives: at the highest dose activity change, negative = growth inhibition, usual class: inhibitors; further: nearly all actives have a fitted effect of over 55% in size
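Compound effects on proliferation are scored in DT40 Tdp1-/-;hTDP1 cells in the absence of CPT. ATP levels (CellTiter-Glo luminescence) are recorded after a ≥48 hr, 37 °C incubation.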
HT1080 IDH1KD tx = qHTS for induction of synthetic lethality in tumor cells producing 2HG: qHTS for the HT-1080-IDH1KD cell line; HT-1080 IDH1 knockdown viability, ATP luminescence, 48 h; Potency, µM (series often up to 46.1 µM), for the others: at the highest dose activity, negative = toxicity, hits mostly cytotoxic; 2% of 360,000 active; AID 686971, 2013;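 further: 0% = DMSO wells and -100% = cell-free medium wells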
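HT-1080-IDH1KD cells (IDH1 knocked down), 750/well in RPMI with 5% FBS, treated with compound 48 h at 37 degrees C. Viability by CellTiter-Glo luminescence, normalised to DMSO and no-cell wells; concentration-response curves classed.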
KB-3-1 cytotox = qHTS assay for MDR1-selective chemotherapeutics: Primary screen using the parental adenocarcinoma cell KB-3-1 | KB-3-1 viability, CellTiter-Glo ATP luminescence, 72 h | Potency, µM (titrated, usually from 46.1 µM), most hits filed as cytotoxic | 1.4% of 400,000 active | AID 1347075, 2019; further: nearly all actives have a fitted effect of over 60% in size
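KB-3-1 parental drug-naive adenocarcinoma cells in DMEM/10% FBS, incubated 72 h at 37 C with pin-transferred compounds across a concentration series. Viability by CellTiter-Glo luminescence; concentration-response curves fitted after normalization.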
* = called active by the depositor; i = inactive; ? = inconclusive; / = no result given; [ ] = another dose, or the depositor's remark. Sampled rows, rich in hits. Any-hit rate of the full collection: about 19%. The call rests on the fitted dose curve; in most records, active means well fitted curve in the direction sought with a large enough effect; inconclusive means small, poorly fitted or top-dose-only effect, or another doubt; inactive means no such curve, though single readings can be large; an effect the other way counts as inactive or inconclusive. Unless noted, on the % scale 0 is the no-effect control and ±100 the full control effect; potency means the concentration at half of the fitted maximal effect.

SMILES | HT1080NT lethal | KB-V1 MDR tox | DT40 TDP1 CPT | TDP1 cell noCPT | HT1080 IDH1KD tx | KB-3-1 cytotox
C=CCC(=O)NC1CCCc2c1cnn2-c1cc(F)cc(F)c1 (centres undefined) | 15.0% | i | -16.5% | -5.7% | 4.2% | i
CC(C)c1ccc2oc(-c3cccc(NC(=O)c4ccc5c(c4)OCCO5)c3)nc2c1 | / | i | ? | 16.4µM* | / | i
c1ccc(Cn2c(-c3ccccc3)c[n+]3c2SCCC3)cc1 | -2.6% | i | 2.91µM* | 2.31µM* | -23.8% | i
c1ccc(OCc2nnc3ccc(-c4ccccc4)nn23)cc1 | / | i | / | / | / | i
Cc1c(Cl)cccc1NC(=O)CCCn1nc(C)c2sc3ccccc3c2c1=O | / | i | ? | ? | / | i
CCC1CN(Cc2cn[nH]c2-c2ccccc2)Cc2cc(OC)ccc2O1 (centres undefined) | / | / | -7.4%[9.04 µM] | 18.4µM* | / | /
Cc1ccc(NC(=O)CSc2nc3ccccc3c3nc(CCc4c(C)n[nH]c4C)nn23)cc1F | -27.9% | i | 7.31µM* | 6.51µM* | 7.94µM* | i
COC(=O)c1ccc(COc2ccccc2/C=C(\C#N)C(=O)Nc2ccc(C)cc2)cc1 | -7.2% | i | 6.51µM* | 5.17µM* | -25.8% | i
Cc1ccc(Nc2c(-c3ccccn3)nc3ccc(Br)cn23)cc1 | / | ? | 9.2µM* | 20.6µM* | / | i
COc1ccc(NC(=O)C(C)N2Cc3ccccc3C2=O)cc1OC (centres undefined) | / | i | -3.2% | 0.2% | / | i
CCOC(=O)N=Nc1c(O)n(CC)c2ccccc12 | 7.6% | i | -23.2% | -6.4% | 6.1% | i
Cc1cc(-c2ccn[nH]2)c(C)s1 | 0.9% | i | -6.0% | 3.9% | -12.4% | i
COc1cc(OC)cc(C(=O)NNC(=O)c2nn(C)c(=O)c3ccccc23)c1 | 14.6% | 13µM* | ? | ? | 22.6% | ?
Cc1ccc(Nc2nnc(-c3ccc(C)c(S(=O)(=O)N4CCN(C)CC4)c3)c3ccccc23)cc1 | / | i | 18.4µM* | 16.4µM* | / | ?
CC(C)Cc1ccc(C(C)C(N)=Nc2ccc(O)cc2)cc1 (centres undefined) | ? | ? | 25.9µM* | 16.4µM* | 20.6µM* | ?
COc1ccccc1-n1c(-c2ccccc2)c[nH]c1=S | 0.3% | i | 18.4µM* | 16.4µM* | 1.2% | i
COC(=O)c1ccc(N2C(=O)CC(SCC(=O)Nc3ccc(OC)cc3)C2=O)cc1 (centres undefined) | -1.5% | i | 14.6µM* | 5.17µM* | 1.1% | i
Cc1ccc(-n2c(=O)c3c4c(sc3n(CC(=O)C(C)(C)C)c2=O)CCCCC4)cc1C | / | i | ? | ? | / | i
O=C(NCc1ccccc1)c1ccc(NC(=O)C2CCCCC2)cc1 | 7.2% | i | -18.5% | -26.9% | 9.7% | i
COCCOC(=O)c1sc2nc[nH]c(=O)c2c1C | ? | i | -15.9% | -7.7% | 5.4% | i
